# Measured values reported in PubChem BioAssay AID489018 (Southern Research Specialized Biocontainment Screening …, 2010).
# About 350 (15%) of roughly 2,300 compounds were called active. No rule for the calls is given here. The list is a sample of the results. Entries with a potency or affinity are not part of this list.
# Test: HepG2 cell cytotoxicity, dose response, cytotoxicity control for non-replicating M. tuberculosis project (AID 489018);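 also: HepG2 human liver cells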
# Settings: series mostly up to 20 µM
row,SMILES,outcome
1,O=C(N/N=C\c1ccc([N+](=O)[O-])s1)c1cncc(Br)c1,inactive
2,Cc1c(C(=O)N(C)C)sc2nc(-c3ccccn3)[nH]c(=O)c12,inactive
3,CN(C)CCCn1c(=O)n(C2CCCCC2)c(=O)c2c3c(sc21)CCCCC3,inactive
4,CN(C)CCCNc1nc2sc3c(c2c(=O)n1CCc1ccccc1)CCCCC3,inactive
5,Cn1c(O)c(C(=Nc2ccccc2)SCc2ccccc2Cl)c(=O)n(C)c1=O,inactive
6,C=CCOc1ccc(CNCCO)cc1OCC,inactive
7,CCc1cc(OCCCCNCc2ccccc2)ccc1Cl,inactive
8,C/C(=N/Nc1ccnc2cc(Cl)ccc12)c1ccc(N)cc1,inactive
9,CC1CCN(C(=O)COC(=O)c2cc3ccccc3cc2O)CC1,inactive
10,CCc1c(C)c2ccc(OCC(=O)OC)cc2oc1=O,inactive
11,COc1n[nH]c(C(=O)Nc2cc(F)ccc2C)c1[N+](=O)[O-],inactive
12,Cc1ccccc1NC(=O)c1ccc([N+](=O)[O-])o1,inactive
13,Nc1nonc1C(=O)N/N=C/c1ccc([N+](=O)[O-])o1,inactive
14,O=[N+]([O-])c1ccc(/C=N/NS(=O)(=O)c2ccc(Cl)cc2)o1,inactive
15,Cc1cc(C)cc(OCC(=O)N/N=C/c2ccc([N+](=O)[O-])o2)c1,inactive
16,COc1ccc(C(=O)NCC(=O)N/N=C/c2ccc([N+](=O)[O-])o2)cc1OC,inactive
17,Cc1cc(C(=O)N/N=C/c2ccc([N+](=O)[O-])o2)c(C)o1,inactive
18,Cc1cccc(NC(=O)c2ccc([N+](=O)[O-])o2)c1C,inactive
19,O=C(Nc1ccccc1)c1cc2ccccc2o1,inactive
20,CN1C(c2ccccc2)CC(=NO)CC1c1ccccc1 (stereo not drawn),inactive
21,COc1ccccc1NC(=O)c1cnc(SC)nc1,inactive
22,O=C(CC(=O)c1cc(Cl)ccc1O)c1ccccc1,inactive
23,COc1ccc(-c2noc(-c3cc4ccccc4oc3=O)n2)cc1,inactive
24,O=C(N/N=C/c1ccc(Br)s1)c1ccccc1[N+](=O)[O-],inactive

row,SMILES,outcome
1,CCc1nnc(N/N=C/c2ccc(-c3ccc([N+](=O)[O-])cc3)o2)n1N,inactive
2,Cc1ccc(OCC(=O)N/N=C/c2ccc([N+](=O)[O-])o2)cc1,inactive
3,CCCCCCCC(=O)N/N=C/c1ccc([N+](=O)[O-])o1,inactive
4,O=C(N/N=C/c1ccc([N+](=O)[O-])o1)c1sc2ccccc2c1Cl,inactive
5,O=C(N/N=C\c1ccc([N+](=O)[O-])o1)C1COc2ccccc2O1 (stereo not drawn),inactive
6,COc1ccccc1OCC(=O)N/N=C/C=C/c1ccc([N+](=O)[O-])o1,inactive
7,O=C(N/N=C\c1ccc([N+](=O)[O-])o1)c1cncc(Br)c1,inactive
8,Cc1nonc1C(=O)N/N=C/c1ccc([N+](=O)[O-])o1,inactive
9,Brc1c(-c2ccc3c(c2)OCO3)nc2ncccn12,inactive
10,O=C(Nc1ccc(N2CCN(C(=O)c3ccco3)CC2)c(Cl)c1)c1cccs1,inactive
11,COC(=O)c1ccccc1Sc1ncnc2onc(C)c12,inactive
12,Cc1c(Cl)cccc1-c1ccc(CNCc2ccccn2)o1,inactive
13,N#Cc1nc(-c2ccc(OCc3ccccc3)cc2)oc1NCCCn1ccnc1,inactive
14,CCOC(=O)C(C)Oc1cc(Cl)c(C=O)cc1OC (stereo not drawn),inactive
15,N/N=C(/Cc1nc2ccccc2[nH]1)c1ccc([N+](=O)[O-])cc1,inactive
16,O=C(Nc1cc(C(F)(F)F)ccc1-n1cncn1)c1ccc([N+](=O)[O-])o1,inactive
17,COc1ccccc1-c1nnc(Sc2nc([N+](=O)[O-])nn2C)o1,inactive
18,Cc1cc(C)c(C(=O)COC(=O)c2ccc([N+](=O)[O-])o2)cc1C,inactive
19,COc1ccc2cc(C(=O)C3CCCN(Cc4cccc(C)n4)C3)ccc2c1 (stereo not drawn),inactive
20,CCCCOc1ccc(NC(=O)CN2CCN(Cc3ccccc3)CC2)cc1,inactive
21,CC(C)(C)c1ccccc1OCCOCCN1CCCCCC1,inactive
22,CS/C(Nc1cc(Cl)ccc1Cl)=C(/C#N)C(=O)c1ccco1,inactive
23,Cc1[nH]c2ccccc2c1C(=O)COC(=O)c1ccc([N+](=O)[O-])s1,inactive
24,c1ccc(Nc2nc(-c3ccccn3)cs2)cc1,inactive

row,SMILES,outcome
1,c1ccc(-c2n[nH]c(-c3ccccn3)n2)nc1,inactive
2,COC(=O)C(C)Oc1ccc2cc(-c3ccccc3)c(=O)oc2c1 (stereo not drawn),inactive
3,O=C(CCS(=O)(=O)Cc1ccccc1)Nc1ncc([N+](=O)[O-])s1,inactive
4,O=S(=O)(c1ccc(OCC2CO2)cc1)c1ccc(OCC2CO2)cc1 (stereo not drawn),inactive
5,Cc1ccccc1C(=O)NN1CC(C(=O)OCc2ccc(Cl)c(Cl)c2)CC1=O (stereo not drawn),inactive
6,CCC(C)c1ccc(OCCn2ccnc2)cc1 (stereo not drawn),inactive
7,Cc1ccc2nc(C)c3c(c2c1)COC3,inactive
8,Cc1[nH]n(-c2cccc(Cl)c2)c(=O)c1/C=N/n1c(C)nc2ccccc2c1=O,inactive
9,CC(C)(C)NCC1(CO)SC(N)=NC1=O (stereo not drawn),inactive
10,CCOC(=O)/C=C1\Nc2ccccc2OC1=O,inactive
11,COc1cc(NC(=O)C/C(C)=N/NC(=O)c2cccs2)c(OC)cc1Cl,inactive
12,O=C(Nc1nnc(-c2ccco2)o1)c1cccc2ccccc12,inactive
13,COc1ccc(/C=C/c2nc3ccccc3c(=O)o2)cc1,inactive
14,COC(=O)c1cc(-c2ccc(OC)cc2)on1,inactive
15,CC(=O)c1ccc(OC(=O)c2ccc(-n3nc(C)cc3C)cc2)cc1,inactive
16,Cn1nnc(NC(=O)COc2ccc(C3CCCCC3)cc2)n1,inactive
17,O=Cc1ccnc(-c2ccc(OC(=O)c3ccco3)cc2)n1,inactive
18,Cc1ccc(N/N=C2\CS(=O)(=O)N(C)c3ccsc32)cc1,inactive
19,O=C(N/N=C/c1ccc(Br)s1)c1cccnc1,inactive
20,O=C(N/N=C/c1ccccn1)c1cccc([N+](=O)[O-])c1,inactive
21,O=C(N/N=C/c1ccccn1)c1cc([N+](=O)[O-])cc([N+](=O)[O-])c1,inactive
22,COc1ccc(OCC(=O)NNC(=O)c2ccccn2)cc1,inactive
23,COc1cc(OC)cc(C(=O)NNC(=O)c2ccccn2)c1,inactive
24,O=C(N/N=C/c1ccc[nH]1)c1cccnc1,inactive

row,SMILES,outcome
1,COc1ccc(C(=O)N/N=C/c2cccc3cccnc23)cc1,inactive
2,COc1cccc(NC(=O)c2ccc(C(=O)c3ccccc3)o2)c1,inactive
3,Cc1ccc2[nH]c(C)c(CCNC(=O)c3cc4cc([N+](=O)[O-])ccc4oc3=O)c2c1,inactive
4,Cc1cccc(NCCC(=O)c2ccc([N+](=O)[O-])cc2)c1C,inactive
5,CC(C)c1ccc(C2=C(O)c3ccccc3C(=O)C2=O)cc1,inactive
6,O=C(CC1CCCC1)OCn1nnc2ccccc2c1=O,inactive
7,O=C(c1cc([N+](=O)[O-])cc([N+](=O)[O-])c1)N(Cc1nnc(-c2ccccc2Cl)o1)C1CC1,inactive
8,O=C1N/C(=N\c2ccccn2)SC1Cc1ccc(Cl)cc1 (stereo not drawn),inactive
9,COc1cc(/C=C/c2ccc3c([N+](=O)[O-])cccc3n2)ccc1OCC(=O)O,inactive
10,CCCOc1ccc(-c2nc(C#N)c(NCCCn3ccnc3)o2)cc1,inactive
11,O=C(CCSc1nnc(-c2ccccc2)o1)N1CCOCC1,inactive
12,Cc1onc(-c2ccccc2)c1C(=O)O/N=C(\N)c1ccc([N+](=O)[O-])o1,inactive
13,O=C(COC(=O)c1ccc(Br)o1)NCCCc1ccccc1,inactive
14,Oc1ccccc1Nc1nc(NCC2CCCO2)c2ccccc2n1 (stereo not drawn),inactive
15,O=C(c1ccc([N+](=O)[O-])s1)N1CCN(c2cccc(Cl)c2)CC1,inactive
16,O=c1oc(-c2cccs2)nc2c1cnn2-c1ccccc1,inactive
17,NC(N)=N/N=C/c1cn(-c2ccccc2)nc1-c1cccs1,inactive
18,Cc1ccc(-c2nn(-c3ccccc3)cc2/C=N/NC(=O)c2ccncc2)o1,inactive
19,O=C(N/N=C/c1cccc2nccnc12)c1ccncc1,inactive
20,CC(C)(C)Sc1ccc2nc3c(n2c1)CCCC3,inactive
21,CCOC(=O)C(Nc1ccc2ccccc2c1)C(=O)OCC,inactive
22,CC1Cc2ccccc2N1C(=O)COC(=O)c1ccc(Cl)nc1 (stereo not drawn),inactive
23,Cc1ccc(C(=O)N/N=C/c2ccc([N+](=O)[O-])s2)cc1,inactive
24,COC(=O)N/N=C/c1ccc([N+](=O)[O-])s1,inactive

row,SMILES,outcome
1,O=C(CNC(=O)c1cccc(F)c1)N/N=C/c1ccc([N+](=O)[O-])s1,inactive
2,O=C(N/N=C/c1ccc([N+](=O)[O-])s1)c1cccc(Br)c1,inactive
3,CCOC(=O)N/N=C\c1ccc([N+](=O)[O-])s1,inactive
4,O=C(N/N=C/c1ccc([N+](=O)[O-])s1)c1ccncc1,inactive
5,CC(C)(C)OC(=O)N/N=C\c1ccc([N+](=O)[O-])s1,inactive
6,O=C(N/N=C/c1ccc([N+](=O)[O-])s1)c1ccccc1,inactive
7,Oc1oc(-c2ccco2)nc1C=Nc1cccc(Cl)c1,inactive
8,CCCCOC(=O)C1CCCC(C(=O)OCCCC)N1 (stereo not drawn),inactive
9,COC(=O)COc1ccc(S(=O)(=O)N2CCCCCC2)cc1,inactive
10,O=C(CNC(=O)c1ccco1)OCc1ccc(C(=O)Oc2ccccc2)cc1,inactive
11,Cn1c(-c2cccc([N+](=O)[O-])c2)cnc1NCc1cccc(F)c1,inactive
12,Cc1ccc(C)c(-c2csc(NC(=O)c3cnccn3)n2)c1,inactive
13,O=C(Nc1nnc(-c2ccccn2)o1)c1cccc(Cl)c1,inactive
14,COCCOC(=O)c1c(C)oc2ccc(OC(=O)c3ccco3)cc12,inactive
15,O=C(Nc1nnc(-c2ccc(Br)cc2)o1)C1=COCCO1,inactive
16,O=C(c1ccc(-c2ccc([N+](=O)[O-])cc2)o1)N1CCCCCCC1,inactive
17,FC(F)(F)c1nnc2ccc(Cl)nn12,inactive
18,Cc1cc(N/N=C/c2ccccc2O)c2ccccc2n1,inactive
19,COc1ccc2nc(/N=C(\N)NC(=O)C(C)(C)C)nc(C)c2c1,inactive
20,COc1cc(/C=N/Nc2cccc3cccnc23)cc(OC)c1O,inactive
21,COc1ccc(/C=N/Nc2cc(C)nc(-n3nc(C)cc3C)n2)cc1,inactive
22,COc1ccc(Nc2ccccc2N)cc1,inactive
